# Measured values as given in the supplement of paper PMC9135407.
# “And” between values parts separate entries of the source, which are not always exact repeats. Equal entries are not always repeated. Structures can show the parent of a compound that is named as a salt. The campaign covered roughly 5,800 compounds. About 620 (11%) showed activity. The sample as a whole holds a higher share of actives than the screen did. A number with no mark means an inactive call.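 How the source made its calls: active = score above a cut-off or among the top three wells of a plate; in these data no inactive exceeds 0.85.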
# Test system: primary human hepatic stellate cells (donor 1)
# Assay: scaled lipid accumulation score (0 = DMSO-like, 1 = nortriptyline-like); higher = stronger HSC inactivation (lipid re-accumulation), active = hit call of the paper
# Details: 48 h
# [1] = library stock concentration: 10 mM
# [2] = library stock concentration: 3.33 mM
# [3] = library stock concentration: 1 mM
# [4] = library stock concentration: 80 uM
# [5] = library stock concentration: 400 uM
# [6] = library stock concentration: 2 mM
smiles,measurement,setting,value
CCCOc1ccc(Br)cc1-c1cc(-c2ccc(Cl)cc2)[nH]c1-c1ccncc1,scaled lipid accumulation score,[1],0.006
O=C1NC(=O)c2cc(Nc3ccccc3)c(Nc3ccccc3)cc21,scaled lipid accumulation score,[1],0.353 and 0.003
Cc1cccc(-c2nn3c(c2-c2ccnc4ccc(C(N)=O)cc24)CCC3)n1,scaled lipid accumulation score,[2],0.006
same,scaled lipid accumulation score,[1],≤ 0
O=C(O)CCC/C=C\C[C@@H]1C(=O)C[C@@H](O)[C@@H]1/C=C/[C@@H](O)CC1CCCCC1 [8-iso-16-cyclohexyl-tetranor Prostaglandin E2],scaled lipid accumulation score,[3],≤ 0
CN1CCCC(n2nc(Cc3ccc(Cl)cc3)c3ccccc3c2=O)CC1 (configuration not stated),scaled lipid accumulation score,[1],1.21 (active)
CN1CCCC(n2nc(Cc3ccc(Cl)cc3)c3ccccc3c2=O)CC1 (configuration not stated) [Azelastine HCl],scaled lipid accumulation score,[2],0.604
O=C(c1cc(Cc2n[nH]c(=O)c3ccccc23)ccc1F)N1CCN(C(=O)C2CC2)CC1 [Olaparib],scaled lipid accumulation score,[4],≤ -0.0005
same,scaled lipid accumulation score,[5],≤ -0.0045
same,scaled lipid accumulation score,[6],≤ -0.0045
same,scaled lipid accumulation score,[1],≤ -0.0045
COC1CCN(C(=O)c2cc(Cc3n[nH]c(=O)c4ccccc34)ccc2F)CC1,scaled lipid accumulation score,[2],≤ 0
same,scaled lipid accumulation score,[1],≤ -0.001
CN1CCCC(n2nc(Cc3ccc(Cl)cc3)c3ccccc3c2=O)CC1.Cl (configuration not stated) [Azelastine HCl],scaled lipid accumulation score,[1],1.09 (active)
O=C(c1cc(Cc2n[nH]c(=O)c3ccccc23)ccc1F)N1CCN(C(=O)C2CC2)CC1,scaled lipid accumulation score,[2],≤ 0
same,scaled lipid accumulation score,[1],≤ 0
CN1CCCC(n2nc(Cc3ccc(Cl)cc3)c3ccccc3c2=O)CC1.Cl (configuration not stated) [Azelastine hydrochloride],scaled lipid accumulation score,library stock concentration: 4.8 mM,0.978 (active)
same,scaled lipid accumulation score,[1],0.992 (active)
NC(C(=O)O)c1ccc(C(=O)O)c(C(=O)O)c1 (racemic),scaled lipid accumulation score,[1],≤ -0.006
C[C@@H]1CN(c2c(F)c(F)c3c(=O)c(C(=O)O)cn(C4CC4)c3c2F)C[C@H](C)N1,scaled lipid accumulation score,[1],≤ 0
N=C(NO)NCC[C@H](N)C(=O)O,scaled lipid accumulation score,[3],≤ 0
CC(=O)Oc1cccc(O)c1 [Resorcinol monoacetate],scaled lipid accumulation score,[1],0.063
same,scaled lipid accumulation score,library stock concentration: 13.1 mM,≤ 0
CCCCCCCC/C=C\C/C=C\C/C=C\CCCC(=O)NCCO [Mead ethanolamide],scaled lipid accumulation score,[3],0.017
"CCCCCCCC/C=C\C/C=C\C/C=C\CCCC(=O)NCCO [5(Z),8(Z),11(Z)-Eicosatrienoic Acid Ethanolamide]",scaled lipid accumulation score,[3],0.015
CCCCCCCCCCCCCCCC(=O)O[C@H](CC(=O)O)C[N+](C)(C)C,scaled lipid accumulation score,[1],0.027
CCCOc1ccc(C=C2SC(=O)NC2=O)cc1,scaled lipid accumulation score,[4],≤ -0.001
same,scaled lipid accumulation score,[5],≤ -0.001
same,scaled lipid accumulation score,[6],≤ -0.001
same,scaled lipid accumulation score,[1],≤ -0.001
OCC(O)CCO/N=C1\C(c2c(O)[nH]c3ccccc23)=Nc2ccccc21 (configuration not stated) [Indirubin Derivative E804],scaled lipid accumulation score,[2],≤ 0
Fc1ccc([C@@H]2CCNC[C@H]2COc2ccc3c(c2)OCO3)cc1 [Paroxetine HCl] [listing 1 of 2 here],scaled lipid accumulation score,[1],0.355
Fc1ccc([C@@H]2CCNC[C@H]2COc2ccc3c(c2)OCO3)cc1 [Paroxetine hydrochloride],scaled lipid accumulation score,[1],0.808
c1ccc(N2CCN(CCCOc3ccc4c(c3)OCO4)CC2)cc1 [BP 554 maleate],scaled lipid accumulation score,[1],≤ 0
Fc1ccc([C@@H]2CCNC[C@H]2COc2ccc3c(c2)OCO3)cc1 [Paroxetine],scaled lipid accumulation score,[1],0.634
Fc1ccc([C@@H]2CCNC[C@H]2COc2ccc3c(c2)OCO3)cc1 [Paroxetine HCl] [listing 2 of 2 here],scaled lipid accumulation score,library stock concentration: 6.1 mM,1.01 (active)
Cl.Fc1ccc([C@@H]2CCNC[C@H]2COc2ccc3c(c2)OCO3)cc1 [Paroxetine Hydrochloride],scaled lipid accumulation score,,1.22 (active)
Fc1ccc([C@@H]2CCNC[C@H]2COc2ccc3c(c2)OCO3)cc1 [Paroxetine hydrochloride hemihydrate (MW = 374.83)],scaled lipid accumulation score,[1],0.836
Cl.Fc1ccc([C@@H]2CCNC[C@H]2COc2ccc3c(c2)OCO3)cc1 [Paroxetine HCl],scaled lipid accumulation score,[2],0.491 (active)
COc1cc(F)c(C(C)C)cc1-c1ccc(C(F)(F)F)cc1CN1C(=O)O[C@H](c2cc(C(F)(F)F)cc(C(F)(F)F)c2)[C@@H]1C [Anacetrapib (MK-0859)],scaled lipid accumulation score,[2],≤ 0
same,scaled lipid accumulation score,[1],≤ 0
C=C1C[C@@H](O)[C@H](/C=C/[C@@H](O)CCCCC)[C@H]1C/C=C\CCCC(=O)O [9-deoxy-9-methylene Prostaglandin E2],scaled lipid accumulation score,[3],0.01
Cc1cc(C)cc(NC(=O)Cc2ccc(OC(C)(C)C(=O)O)cc2)c1 [Efaproxiral Sodium],scaled lipid accumulation score,[2],≤ 0
same,scaled lipid accumulation score,[1],≤ -0.001
O=C1Cc2c([nH]c3ccc([N+](=O)[O-])cc23)-c2ccccc2N1 [Alsterpaullone],scaled lipid accumulation score,[2],≤ 0
COc1ccc(/C=C/C(=O)Nc2c(O)cccc2C(=O)O)cc1OC,scaled lipid accumulation score,[3],≤ 0
O=C(c1ccccc1)c1ccc2n1CCC2C(=O)O (configuration not stated) [Ketorolac tromethamine],scaled lipid accumulation score,,≤ 0
same,scaled lipid accumulation score,library stock concentration: 5.3 mM,≤ 0
same,scaled lipid accumulation score,[1],0.024
O=C(c1ccccc1)c1ccc2n1CCC2C(=O)O (configuration not stated) [Ketorolac],scaled lipid accumulation score,[2],≤ 0
same,scaled lipid accumulation score,[1],≤ 0
O=C(c1ccccc1)c1ccc2n1CCC2C(=O)O (configuration not stated) [Ketorolac (tromethamine salt)],scaled lipid accumulation score,[3],≤ 0
O=C(c1ccccc1)c1ccc2n1CCC2C(=O)O (configuration not stated) [Ketorolac tris salt],scaled lipid accumulation score,[1],≤ -0.055
O=C(c1ccccc1)c1ccc2n1CCC2C(=O)O (configuration not stated),scaled lipid accumulation score,[1],≤ 0
O=C(c1cccnc1)N1CCOCC1,scaled lipid accumulation score,[1],0.163
COC(=O)[C@]12CCC(C)(C)C[C@H]1[C@H]1C(=O)C=C3[C@@]4(C)C=C(C#N)C(=O)C(C)(C)[C@@H]4CC[C@@]3(C)[C@]1(C)CC2 [Bardoxolone Methyl],scaled lipid accumulation score,[2],0.195
same,scaled lipid accumulation score,[1],0.183
CC(C)OC(=O)CCC/C=C\C[C@@H]1[C@@H](/C=C/[C@@H](O)COc2cccc(C(F)(F)F)c2)[C@H](O)C[C@@H]1O,scaled lipid accumulation score,[1],≤ 0
O=C(/C=C\n1cnc(-c2cc(C(F)(F)F)cc(C(F)(F)F)c2)n1)NNc1cnccn1,scaled lipid accumulation score,[2],≤ -0.009
same,scaled lipid accumulation score,[1],0.384
CC1(C)S[C@@H]2[C@H](NC(=O)[C@H](NC(=O)N3CCN(S(C)(=O)=O)C3=O)c3ccccc3)C(=O)N2[C@H]1C(=O)O [Mezlocillin Sodium],scaled lipid accumulation score,[2],≤ 0
same,scaled lipid accumulation score,[1],0.043
C[C@@H](CN1CCC(n2c(=O)[nH]c3cc(Cl)ccc32)CC1)NC(=O)c1ccc2ccccc2c1.Cl,scaled lipid accumulation score,[1],1.12 (active)
C[C@@H](CN1CCC(n2c(=O)[nH]c3cc(Cl)ccc32)CC1)NC(=O)c1ccc2ccccc2c1,scaled lipid accumulation score,[3],0.02
O=C(NCCN1CCC(n2c(=O)[nH]c3cc(Cl)ccc32)CC1)c1ccc(F)cc1 [Halopemide],scaled lipid accumulation score,[3],≤ 0
"Brc1ccc(C2CN3CCSC3=N2)cc1 (single isomer, unassigned; (-)) [(-)-p-Bromotetramisole Oxalate]",scaled lipid accumulation score,[2],≤ -0.009
same,scaled lipid accumulation score,[1],0.192
C=CCNC(=O)c1cc([N+](=O)[O-])cc2c(=O)[nH]c(Nc3ccc(Cl)c(Cl)c3)nc12,scaled lipid accumulation score,[1],0.02
Cc1nc(-c2ccccc2)c(-c2ccncc2)o1,scaled lipid accumulation score,[2],≤ 0
CO[C@@H](C(=O)N1Cc2[nH]nc(NC(=O)c3ccc(N4CCN(C)CC4)cc3)c2C1)c1ccccc1 [listing 1 of 2 here],scaled lipid accumulation score,[1],0.915 (active)
CCc1cccc(CC)c1NC(=O)N1Cc2[nH]nc(NC(=O)c3ccc(N4CCN(C)CC4)cc3)c2C1,scaled lipid accumulation score,[2],0.21
same,scaled lipid accumulation score,[1],0.34
CO[C@@H](C(=O)N1Cc2[nH]nc(NC(=O)c3ccc(N4CCN(C)CC4)cc3)c2C1)c1ccccc1 [listing 2 of 2 here],scaled lipid accumulation score,[5],≤ -0.005
same,scaled lipid accumulation score,[6],≤ -0.005
same,scaled lipid accumulation score,[2],0.533
same,scaled lipid accumulation score,[1],0.779
O=C1c2c(O)cc(O)cc2O[C@H](c2ccc(O)c(O)c2)[C@H]1O,scaled lipid accumulation score,[1],≤ 0
OCc1ccccc1O [Salicyl alcohol],scaled lipid accumulation score,[1],≤ 0
same,scaled lipid accumulation score,library stock concentration: 16.1 mM,≤ 0
COc1ccc(S(=O)(=O)N(C(C)=O)c2ccccc2/C=C/c2cc[n+]([O-])cc2)cc1,scaled lipid accumulation score,[4],≤ -0.016
same,scaled lipid accumulation score,[5],≤ -0.016
same,scaled lipid accumulation score,[6],≤ -0.016
same,scaled lipid accumulation score,[2],≤ 0
same,scaled lipid accumulation score,[1],≤ 0 and 0.15
COc1ccc(S(=O)(=O)N(CCO)c2ccccc2CN(C)CC=Cc2ccc(Cl)cc2)cc1.O=P(=O)OO.[H] [KN-93 Phosphate],scaled lipid accumulation score,[1],1.07 (active)
COc1ccc(S(=O)(=O)N(CCO)c2ccccc2CN(C)C/C=C/c2ccc(Cl)cc2)cc1 [KN-93 Phosphate],scaled lipid accumulation score,[2],0.441
CCCCCCCC/C=C\CCCCCCCC(=O)N[C@@H](CO)C(=O)O [N-Oleoyl-L-Serine],scaled lipid accumulation score,[3],≤ 0
CCCC1([C@H](O)C/C=C/[C@H]2[C@H](O)CC(=O)[C@@H]2CCCCCCC(=O)OC)CCC1 [Butaprost],scaled lipid accumulation score,[3],≤ 0
CC/C=C\C/C=C\C/C=C\C/C=C\C/C=C\CCCCCC(=O)O [Docosapentaenoic acid],scaled lipid accumulation score,[3],≤ -0.021
CC/C=C\C/C=C\C/C=C\C/C=C\C/C=C\CCCCCC(=O)O [Docosapentaenoic Acid],scaled lipid accumulation score,[3],≤ 0
COc1cc2nccc(Oc3ccc(NC(=O)Nc4cc(C)on4)c(Cl)c3)c2cc1OC [Tivozanib (AV-951)],scaled lipid accumulation score,[2],0.068
same,scaled lipid accumulation score,[1],0.098
COc1cc2nccc(Oc3ccc(NC(=O)Nc4ccc(F)cc4F)c(F)c3)c2cc1OC [listing 1 of 3 here],scaled lipid accumulation score,[1],1.22 (active)
"COc1cc2nccc(Oc3ccc(NC(=O)Nc4cc(C)on4)c(Cl)c3)c2cc1OC [AV951 (KRN951, Tivozanib) (0.4 mM)]",scaled lipid accumulation score,[5],≤ -0.005
COc1cc2nccc(Oc3ccc(NC(=O)Nc4cc(C)on4)c(Cl)c3)c2cc1OC [VEGFR Tyrosine Kinase Inhibitor IV],scaled lipid accumulation score,[2],≤ 0
COc1cc2nccc(Oc3ccc(NC(=O)Nc4ccc(F)cc4F)c(F)c3)c2cc1OC [listing 2 of 3 here],scaled lipid accumulation score,[2],0.473
COc1cc2nccc(Oc3ccc(NC(=O)Nc4cc(C)on4)c(Cl)c3)c2cc1OC,scaled lipid accumulation score,[4],0.016
same,scaled lipid accumulation score,[5],≤ 0
same,scaled lipid accumulation score,[6],0.009
same,scaled lipid accumulation score,[1],0.246
COc1cc2nccc(Oc3ccc(NC(=O)NC4CC4)c(Cl)c3)c2cc1C(N)=O [Lenvatinib (E7080)],scaled lipid accumulation score,[2],0.055
same,scaled lipid accumulation score,[1],≤ 0
COc1cc2nccc(Oc3ccc(NC(=O)Nc4ccc(F)cc4F)c(F)c3)c2cc1OC [listing 3 of 3 here],scaled lipid accumulation score,[1],1.05 (active)
COc1cc(Oc2ccnc3cc(OC)c(OC)cc23)ccc1NC(=O)NC(C)c1nccs1 (configuration not stated),scaled lipid accumulation score,[4],≤ -0.016
same,scaled lipid accumulation score,[5],≤ -0.016 and ≤ -0.005
same,scaled lipid accumulation score,[6],≤ -0.016 and ≤ -0.005
same,scaled lipid accumulation score,[1],0.713 and 0.552
COc1cc2nccc(Oc3ccc(NC(=O)NC4CC4)c(Cl)c3)c2cc1C(N)=O,scaled lipid accumulation score,[5],0.067
same,scaled lipid accumulation score,[6],≤ -0.005
same,scaled lipid accumulation score,[1],≤ -0.005
"COc1cc2nccc(Oc3ccc(NC(=O)Nc4cc(C)on4)c(Cl)c3)c2cc1OC [AV951 (KRN951, Tivozanib) (2 mM)]",scaled lipid accumulation score,[6],≤ -0.005
"COc1cc2nccc(Oc3ccc(NC(=O)Nc4cc(C)on4)c(Cl)c3)c2cc1OC [AV951 (KRN951, Tivozanib) (10 mM)]",scaled lipid accumulation score,[1],0.775
